High-throughput results (PubChem BioAssay)
Mcl1-Bid inh: disrupts binding of human Mcl-1 to Bid peptide; inhibition, % at 21.7 µM; AID 1021; TR-FRET Mcl-1/Bid-Dy647 peptide binding, 1536-well; 0.97% of 220,000 active;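 active = compounds that cut the binding signal by more than half at the single screening dose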;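 note: His-tagged Mcl-1 with europium anti-His antibody binding Bid BH3 peptide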
Target sequence (Q07820 whole entry, looked up): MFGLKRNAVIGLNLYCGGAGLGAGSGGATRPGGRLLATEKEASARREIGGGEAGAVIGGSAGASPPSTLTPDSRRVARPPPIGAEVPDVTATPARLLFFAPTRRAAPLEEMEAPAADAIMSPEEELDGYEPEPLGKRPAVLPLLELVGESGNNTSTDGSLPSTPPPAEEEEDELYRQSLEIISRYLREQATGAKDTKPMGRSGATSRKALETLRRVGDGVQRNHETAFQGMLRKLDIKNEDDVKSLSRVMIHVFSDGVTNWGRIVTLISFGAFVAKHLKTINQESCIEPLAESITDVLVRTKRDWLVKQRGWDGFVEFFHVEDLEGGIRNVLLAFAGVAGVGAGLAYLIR
14-3-3 Bad inh: disrupts binding of bovine 14-3-3 zeta to phospho-Bad peptide. inhibition, % at 21.7 µM. TR-FRET 14-3-3zeta/Dy647-pBad peptide displacement, 1 h. 0.71% of 220,000 active. P63103. AID 781;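 active = inhibition above about 70%, limit read from the data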
Target sequence (P63103 whole entry, looked up): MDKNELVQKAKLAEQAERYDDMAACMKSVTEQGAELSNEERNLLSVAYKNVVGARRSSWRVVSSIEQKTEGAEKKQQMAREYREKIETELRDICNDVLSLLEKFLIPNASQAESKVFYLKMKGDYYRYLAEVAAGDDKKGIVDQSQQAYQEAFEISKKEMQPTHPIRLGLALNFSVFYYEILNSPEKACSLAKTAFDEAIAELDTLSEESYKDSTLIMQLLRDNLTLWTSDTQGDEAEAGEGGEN
Mcl1 Noxa PPI: disrupts binding of human Mcl-1 to Noxa peptide; Q07820; TR-FRET Mcl-1/Noxa peptide binding, 2 h; inhibition, % at 21.7 µM; 1.5% of 220,000 active;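 active = compounds that cut the protein-peptide binding signal by more than 50% relative to plate controls in a single-dose test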;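 note: His-tagged Mcl-1 with rhodamine Noxa BH3 peptide and terbium anti-His antibody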
Bim-Mcl-1: disrupts Bim peptide binding to human Mcl-1. Q07820. Bead-based flow cytometry, Bim peptide-Mcl-1 binding. inhibition, % at 10 µM. 0.1% of 190,000 active; in the data active = inhibition above about 40%
Arbovirus anti: arbovirus infection inhibition. AID 1251. inhibition, % at 10 µM. arbovirus infection cell-based antiviral screen. 0.37% of 200,000 active; in the data active = inhibition above about 30%
A number is an active result. Compounds with a hit are over-represented: about 3% of the library has one in this group of screens.

`CC(C)CNC(=O)c1cccc(NC(=O)c2ccc(Cl)c([N+](=O)[O-])c2)c1` gave Mcl1-Bid inh inactive, 14-3-3 Bad inh inactive, Mcl1 Noxa PPI inactive, Bim-Mcl-1 45 and Arbovirus anti inactive.
CCN1CCN(Cc2ccc(NC(=O)c3cc(NC(=O)C4=NN(c5ccccc5)C(=O)C4)cc(OC)c3)cc2C(F)(F)F)CC1 was read as Mcl1-Bid inh inactive, 14-3-3 Bad inh inactive and Mcl1 Noxa PPI 68.5.
For Cc1ccc(-c2cc(-c3ccc4c(c3)OCO4)c(C#N)c(N)n2)o1 the results were Mcl1-Bid inh 80, 14-3-3 Bad inh inactive, Mcl1 Noxa PPI 59, Bim-Mcl-1 inactive and Arbovirus anti inactive.
Screening CC(C(=O)O)n1c(-c2ccn[nH]2)n[nH]c1=S (centres undefined) returned Mcl1-Bid inh inactive, 14-3-3 Bad inh inactive and Mcl1 Noxa PPI inactive.
For CN(C)c1ccc(/C=C2\C(=N)N3C(=NC2=O)Sc2cc(S(C)(=O)=O)ccc23)cc1 the results were Mcl1-Bid inh 64, 14-3-3 Bad inh inactive and Mcl1 Noxa PPI 60.
For O=C(Nc1cccc([N+](=O)[O-])c1)c1ccc(-c2ccccc2)cc1 the results were Mcl1-Bid inh inactive, 14-3-3 Bad inh inactive, Mcl1 Noxa PPI inactive, Bim-Mcl-1 inactive and Arbovirus anti inactive.
`Cc1cc(C)cc(COn2ccnc2)c1` gave Mcl1-Bid inh inactive, 14-3-3 Bad inh inactive, Mcl1 Noxa PPI inactive, Bim-Mcl-1 inactive and Arbovirus anti inactive.
For Cc1cc(/C=C(/C#N)c2nc3ccccc3[nH]2)c(C)n1-c1cc(C(=O)O)cc(C(=O)O)c1 the results were Mcl1-Bid inh inactive, 14-3-3 Bad inh inactive, Mcl1 Noxa PPI 51.5, Bim-Mcl-1 inactive and Arbovirus anti inactive.
c1csc(CNCCCN2CCOCC2)c1 was read as Mcl1-Bid inh inactive, 14-3-3 Bad inh inactive, Mcl1 Noxa PPI inactive, Bim-Mcl-1 inactive and Arbovirus anti inactive.
CC(NCc1ccc2c(c1)OCO2)C(=O)NC1CCCc2ccccc21 (centres undefined) was read as Mcl1-Bid inh 69, 14-3-3 Bad inh inactive, Mcl1 Noxa PPI inactive, Bim-Mcl-1 inactive and Arbovirus anti inactive.
`O=S(=O)(c1ccc(S(=O)(=O)N2CCOCC2)cc1)N1CCCC1` gave Mcl1-Bid inh inactive, 14-3-3 Bad inh inactive, Mcl1 Noxa PPI inactive, Bim-Mcl-1 inactive and Arbovirus anti inactive.
`C=CCNC(=S)Nc1c(N)n(C)c(=O)n(C)c1=O` gave Mcl1-Bid inh inactive, 14-3-3 Bad inh inactive and Mcl1 Noxa PPI inactive.
For COc1ccc(/C=C2/SC(=O)N(CC(=O)Nc3cc(C)on3)C2=O)cc1OC the results were Mcl1-Bid inh inactive, 14-3-3 Bad inh inactive, Mcl1 Noxa PPI inactive, Bim-Mcl-1 inactive and Arbovirus anti inactive.
CCOc1ccc(NC(=O)COn2nnc3ccc(S(=O)(=O)N4CCOCC4)cc32)cc1 was read as Mcl1-Bid inh inactive, 14-3-3 Bad inh inactive, Mcl1 Noxa PPI 70.7, Bim-Mcl-1 inactive and Arbovirus anti inactive.
COc1ccccc1NC(=O)c1sc2ncn(Cc3ccc(C)cc3)c(=O)c2c1C was read as Mcl1-Bid inh 73.5, 14-3-3 Bad inh inactive, Mcl1 Noxa PPI inactive, Bim-Mcl-1 inactive and Arbovirus anti inactive.
For CC1=Nc2ccccc2/C1=C/c1sc(=S)n(-c2cccc(C(=O)O)c2)c1O the results were Mcl1-Bid inh inactive, 14-3-3 Bad inh inactive, Mcl1 Noxa PPI inactive and Arbovirus anti inactive.
CC1=C(C)CC(C(=O)Nc2ccc3c(c2)OCO3)C(C(=O)O)C1 (centres undefined) was read as Mcl1-Bid inh inactive, 14-3-3 Bad inh inactive, Mcl1 Noxa PPI inactive, Bim-Mcl-1 inactive and Arbovirus anti inactive.
`CCOC(=O)C1=C(O)/C(=C\c2ccc(OC)c(OC)c2)N=C1C` gave Mcl1-Bid inh inactive, 14-3-3 Bad inh inactive, Mcl1 Noxa PPI inactive, Bim-Mcl-1 inactive and Arbovirus anti inactive.
`Nc1c(C(=O)NC2CC2)sc2nc3c(c(-c4ccco4)c12)CC/C3=C/c1ccco1` gave Mcl1-Bid inh 84, 14-3-3 Bad inh inactive, Mcl1 Noxa PPI 97, Bim-Mcl-1 inactive and Arbovirus anti inactive.
`N#Cc1ccc(-c2cccs2)nc1SCc1cccnc1` gave Mcl1-Bid inh inactive, 14-3-3 Bad inh inactive and Mcl1 Noxa PPI inactive.
For COc1ccc(NC(=O)c2ccc(-c3ccc([N+](=O)[O-])cc3)o2)cc1 the results were Mcl1-Bid inh inactive, 14-3-3 Bad inh inactive, Mcl1 Noxa PPI 51, Bim-Mcl-1 inactive and Arbovirus anti inactive.
CC(=O)Nc1ccc(-c2csc(N/N=C\c3ccncc3)n2)cc1 was read as Mcl1-Bid inh inactive, 14-3-3 Bad inh inactive and Mcl1 Noxa PPI 51.4.
Screening CCN1CCN(Cc2c(O)c(Cl)cc3c(C)cc(=O)oc23)CC1 returned Mcl1-Bid inh inactive, 14-3-3 Bad inh inactive, Mcl1 Noxa PPI inactive, Bim-Mcl-1 inactive and Arbovirus anti inactive.
CCN(CC)C(=O)CSc1ncnc2sc(C)c(C)c12 was read as Mcl1-Bid inh inactive, 14-3-3 Bad inh inactive, Mcl1 Noxa PPI inactive, Bim-Mcl-1 inactive and Arbovirus anti inactive.
For CCOC(=O)C1(Cc2cccc(OC)c2)CCN(CC2CC=CCC2)CC1 (centres undefined) the results were Mcl1-Bid inh inactive, 14-3-3 Bad inh inactive, Mcl1 Noxa PPI inactive, Bim-Mcl-1 inactive and Arbovirus anti inactive.
`Clc1ccc(-c2nnc3sc(-c4ccc(Br)o4)nn23)cc1` gave Mcl1-Bid inh inactive, 14-3-3 Bad inh inactive, Mcl1 Noxa PPI inactive, Bim-Mcl-1 inactive and Arbovirus anti inactive.
Screening O=C(CCC1CCCCC1)NCc1ccc(F)cc1 returned Mcl1-Bid inh inactive, 14-3-3 Bad inh inactive, Mcl1 Noxa PPI inactive, Bim-Mcl-1 inactive and Arbovirus anti inactive.
Screening O=C(NCc1ccco1)c1cc2ccc(O)cc2oc1=O returned Mcl1-Bid inh inactive, Mcl1 Noxa PPI 56, Bim-Mcl-1 inactive and Arbovirus anti inactive.
O=C(Nc1ccccc1C(=O)O)c1ccc(NC(=O)c2ccc(Br)o2)cc1 was read as Mcl1-Bid inh inactive, 14-3-3 Bad inh inactive, Mcl1 Noxa PPI inactive, Bim-Mcl-1 inactive and Arbovirus anti 46.
`Cc1ccc(Nc2nc(CSc3n[nH]c(N)n3)cs2)cc1` gave Mcl1-Bid inh inactive, 14-3-3 Bad inh inactive and Mcl1 Noxa PPI inactive.
Screening COc1ccc(C(=O)Nc2cc(C)on2)cc1S(=O)(=O)N1CC(c2ccccc2)CC1=O (centres undefined) returned Mcl1-Bid inh inactive, 14-3-3 Bad inh 90, Mcl1 Noxa PPI inactive, Bim-Mcl-1 inactive and Arbovirus anti inactive.
For N#Cc1c(C#N)c(O)c2ccccc2c1O the results were Mcl1-Bid inh inactive, 14-3-3 Bad inh inactive and Mcl1 Noxa PPI inactive.
